# Test results taken from PubChem BioAssay (EPA / NIEHS).
# “And” between values parts separate entries of the source, which are not always exact repeats. Equal entries are not always repeated. A structure can be active in one record and inactive in another. The source made the active and inactive calls. Rule for the calls: active = hit-call score of the fitted dose curve at least 0.9, where 1 is the maximum; inactive = score below 0.9.
# Assays:
# [1] = ATG_GLI_CIS: Attagene CIS-FACTORIAL HepG2 Assay for human Zinc Finger Protein GLI1 (AID 2282945); settings: HepG2, Attagene cis-factorial reporter mRNA, GLI element; actives raise or lower the signal
# How it was run: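 Transiently transfected HepG2 cells report endogenous transcription factor activity via cis-element-driven reporter units. After 24 h compound exposure, reporter mRNA was measured by RT-PCR with capillary electrophoresis; bidirectional fitting against DMSO baseline.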
# [2] = biological target: Bile acid receptor (Homo sapiens) (UniProt Q96RI1); assay: ATG_IR1_CIS: Attagene CIS-FACTORIAL HepG2 Assay for human Nuclear Receptor Subfamily 1 Group H Member 4 (NR1H4), IR1 submotif (AID 2282946); settings: IR1 reporter transcription, actives raise or lower the signal
# Bile acid receptor (Homo sapiens), sequence (Q96RI1 whole entry, looked up): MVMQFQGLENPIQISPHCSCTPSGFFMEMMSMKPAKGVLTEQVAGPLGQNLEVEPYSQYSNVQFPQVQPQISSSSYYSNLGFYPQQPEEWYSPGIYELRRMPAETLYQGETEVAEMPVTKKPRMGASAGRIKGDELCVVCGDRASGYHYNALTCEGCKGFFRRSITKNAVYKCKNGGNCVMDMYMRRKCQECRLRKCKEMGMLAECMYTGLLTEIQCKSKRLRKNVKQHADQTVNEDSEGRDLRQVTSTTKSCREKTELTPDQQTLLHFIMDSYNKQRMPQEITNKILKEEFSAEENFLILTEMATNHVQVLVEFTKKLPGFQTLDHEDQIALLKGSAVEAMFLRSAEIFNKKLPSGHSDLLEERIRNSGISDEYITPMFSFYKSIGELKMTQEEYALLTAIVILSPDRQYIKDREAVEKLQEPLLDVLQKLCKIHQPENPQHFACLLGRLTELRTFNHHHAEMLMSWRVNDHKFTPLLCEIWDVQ
# How it was run: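 HepG2 cells transiently transfected with multiple cis-promoter-driven reporter units to measure endogenous transcription factor activity; 24 h exposure. Reporter mRNA read by RT-PCR, FAM labelling, HpaI digestion and capillary electrophoresis. Bidirectional fit versus DMSO.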
# [3] = ATG_GRE_CIS: Attagene CIS-FACTORIAL HepG2 Assay for human Glucocorticoid Response Elements (GRE) (AID 2282947); settings: HepG2 GRE cis-reporter, Attagene multiplex mRNA; actives raise or lower the signal
# How it was run: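 Endogenous transcription factor activity is read through cis-element reporter constructs transiently transfected into HepG2 cells. After 24 h treatment, labelled RT-PCR products are resolved by capillary electrophoresis; DMSO sets baseline for bidirectional curve fitting.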
# [4] = ATG_ISRE_CIS: Attagene CIS-FACTORIAL HepG2 Assay for human Interferon Regulatory Factor 1 (IRF1) binding to an Interferon-Stimulated Response Element (ISRE) (AID 2282948); settings: HepG2 ISRE cis-reporter (Attagene), mRNA transcription readout; actives raise or lower the signal
# How it was run: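 Quantitation relies on labelled RT-PCR fragments separated by capillary electrophoresis. Human HepG2 cells bearing cis-promoter reporter constructs were treated 24 h; DMSO served as baseline for bidirectional fitting.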
# [5] = ATG_M_32_CIS: Attagene CIS-FACTORIAL HepG2 Assay for M32 Transcription Factor (Internal Marker) (AID 2282949); settings: HepG2 Attagene cis-factorial M32 reporter, mRNA; actives raise or lower the signal;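 note: background control marker of the multiplexed CIS panel rather than a real target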
# How it was run: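 Internal background marker read-out: RT-PCR/capillary electrophoresis fluorescence of reporter transcripts from transiently transfected HepG2 cells after 24 h chemical exposure. Activity fitted bidirectionally relative to DMSO negative control.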
# [6] = biological target: Hypoxia-inducible factor 1-alpha (Homo sapiens) (UniProt Q16665); assay: ATG_HIF1a_CIS: Attagene CIS-FACTORIAL HepG2 Assay for human Hypoxia Inducible Factor 1 (HIF1A) (AID 2282951); settings: HepG2 Attagene cis-factorial HIF1a reporter transcription; actives raise or lower the signal
# Hypoxia-inducible factor 1-alpha (Homo sapiens), sequence (Q16665 whole entry, looked up): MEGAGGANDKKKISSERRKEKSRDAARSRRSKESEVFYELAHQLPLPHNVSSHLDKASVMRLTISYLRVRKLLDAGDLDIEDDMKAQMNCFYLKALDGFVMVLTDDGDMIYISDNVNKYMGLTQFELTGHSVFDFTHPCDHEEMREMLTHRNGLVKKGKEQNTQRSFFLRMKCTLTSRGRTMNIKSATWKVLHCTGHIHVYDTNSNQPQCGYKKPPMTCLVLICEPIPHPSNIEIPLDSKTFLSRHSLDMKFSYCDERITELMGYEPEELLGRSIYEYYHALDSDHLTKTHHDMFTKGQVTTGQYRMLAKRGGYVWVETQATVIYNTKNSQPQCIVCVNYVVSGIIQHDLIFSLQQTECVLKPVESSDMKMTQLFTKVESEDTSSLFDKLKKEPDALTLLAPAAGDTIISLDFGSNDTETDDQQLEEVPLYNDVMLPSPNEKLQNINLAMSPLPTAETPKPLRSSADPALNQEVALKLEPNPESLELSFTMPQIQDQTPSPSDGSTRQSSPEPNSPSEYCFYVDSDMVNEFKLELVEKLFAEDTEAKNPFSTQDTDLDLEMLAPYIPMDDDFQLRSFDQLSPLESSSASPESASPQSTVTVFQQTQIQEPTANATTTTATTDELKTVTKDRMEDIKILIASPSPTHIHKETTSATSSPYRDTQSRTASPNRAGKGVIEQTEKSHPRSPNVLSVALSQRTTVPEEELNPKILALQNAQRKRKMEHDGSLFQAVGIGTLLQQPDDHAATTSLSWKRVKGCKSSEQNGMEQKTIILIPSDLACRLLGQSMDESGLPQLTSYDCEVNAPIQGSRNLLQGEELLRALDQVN
# How it was run: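 Activity is fitted in both directions relative to DMSO. Reporter transcripts are read by RT-PCR, fluorescent primer extension and capillary electrophoresis after 24 h chemical treatment. The cells are HepG2 carrying transiently transfected cis-element-driven reporter units responding to endogenous factors.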
# [7] = biological target: Hepatocyte nuclear factor 6 (Homo sapiens) (UniProt Q9UBC0); assay: ATG_HNF6_CIS: Attagene CIS-FACTORIAL HepG2 Assay for human Hepatocyte Nuclear Factor 6 (HNF6) (AID 2282952); settings: HepG2 Attagene cis-factorial HNF6 reporter transcription; actives raise or lower the signal
# Hepatocyte nuclear factor 6 (Homo sapiens), sequence (Q9UBC0 whole entry, looked up): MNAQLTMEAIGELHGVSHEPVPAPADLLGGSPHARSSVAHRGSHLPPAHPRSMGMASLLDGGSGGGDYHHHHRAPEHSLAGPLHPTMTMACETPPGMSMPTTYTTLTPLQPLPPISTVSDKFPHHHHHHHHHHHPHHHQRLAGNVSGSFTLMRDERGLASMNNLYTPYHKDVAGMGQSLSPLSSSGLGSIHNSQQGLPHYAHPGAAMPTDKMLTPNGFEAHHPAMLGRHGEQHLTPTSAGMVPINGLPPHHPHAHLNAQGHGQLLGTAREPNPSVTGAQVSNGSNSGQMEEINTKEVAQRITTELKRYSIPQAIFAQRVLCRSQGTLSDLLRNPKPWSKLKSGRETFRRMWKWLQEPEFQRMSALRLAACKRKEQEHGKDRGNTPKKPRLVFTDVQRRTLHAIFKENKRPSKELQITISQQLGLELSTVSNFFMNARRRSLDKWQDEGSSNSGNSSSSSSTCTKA
# How it was run: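 Multiplexed mRNA reporter assay in transfected HepG2; 24 h dosing; RT-PCR plus capillary electrophoresis fluorescence; DMSO-referenced bidirectional curve fitting.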
# [8] = biological target: Heat shock factor protein 1 (Homo sapiens) (UniProt Q00613); assay: ATG_HSE_CIS: Attagene CIS-FACTORIAL HepG2 Assay for human Heat Shock Transcription Factor 1 (HSE) (AID 2282953); settings: HepG2 HSE cis-reporter, Attagene RNA transcription; actives raise or lower the signal
# Heat shock factor protein 1 (Homo sapiens), sequence (Q00613 whole entry, looked up, the tested form may be a part): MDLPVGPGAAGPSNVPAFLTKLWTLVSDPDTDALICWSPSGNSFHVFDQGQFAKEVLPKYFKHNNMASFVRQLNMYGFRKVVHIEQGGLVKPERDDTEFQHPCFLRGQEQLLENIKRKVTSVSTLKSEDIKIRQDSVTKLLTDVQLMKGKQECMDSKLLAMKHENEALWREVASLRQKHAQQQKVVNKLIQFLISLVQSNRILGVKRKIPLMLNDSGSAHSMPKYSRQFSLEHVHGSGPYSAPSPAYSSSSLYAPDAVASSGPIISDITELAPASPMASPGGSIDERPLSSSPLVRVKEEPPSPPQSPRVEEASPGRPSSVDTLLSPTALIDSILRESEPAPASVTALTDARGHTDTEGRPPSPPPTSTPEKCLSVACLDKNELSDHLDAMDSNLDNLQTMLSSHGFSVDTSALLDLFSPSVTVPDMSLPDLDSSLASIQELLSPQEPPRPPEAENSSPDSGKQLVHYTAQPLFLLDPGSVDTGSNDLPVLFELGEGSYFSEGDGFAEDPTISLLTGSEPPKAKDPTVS
# How it was run: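 Read-out: fluorescence of reporter-specific RT-PCR fragments separated by capillary electrophoresis. HepG2 carrying transfected cis-element reporter units; 24 h dosing; activity fitted in both directions relative to DMSO baseline.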
# [9] = ATG_MRE_CIS: Attagene CIS-FACTORIAL HepG2 Assay for human Metal Responsive Element (MRE) (AID 2282954); settings: HepG2 MRE cis-reporter transcription, Attagene multiplex; actives raise or lower the signal
# How it was run: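 Fluorescent reporter fragments separated by capillary electrophoresis give mRNA induction for the MRE unit after 24 h treatment of transfected HepG2 cells. Endogenous transcription-factor activity is read; DMSO serves as negative control and baseline.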
# [10] = ATG_PBREM_CIS: Attagene CIS-FACTORIAL HepG2 Assay for human Phenobarbital-responsive Enhancer Module (PBREM) (AID 2282955); settings: HepG2 PBREM cis-reporter, Attagene multiplexed transcription; actives raise or lower the signal
# How it was run: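 Endogenous transcription factor activity was read from reporter transcripts in transiently transfected human HepG2 liver cells after 24 h dosing. RT-PCR products were fluorescently labelled, HpaI-cut and sized by capillary electrophoresis; activity fitted bidirectionally against DMSO baseline.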
# [11] = ATG_PXRE_CIS: Attagene CIS-FACTORIAL HepG2 Assay for human Pregnane X Receptor Element (PXRE) (AID 2282957); settings: HepG2 Attagene CIS-FACTORIAL PXRE reporter, mRNA; actives raise or lower the signal
# How it was run: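 Cells: HepG2, transiently transfected reporter units under cis promoter control. Exposure: 24 h. Detection: reporter mRNA via RT-PCR/CE fluorescence; bidirectional fitting, DMSO-referenced.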
# [12] = ATG_PPRE_CIS: Attagene CIS-FACTORIAL HepG2 Assay for human Peroxisome Proliferator-activated Response Element (PPRE) (AID 2282958); settings: HepG2 PPRE cis-element reporter, Attagene transcription factor profiling; actives raise or lower the signal
# How it was run: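 Endogenous PPRE-driven transcription is measured in HepG2 cells carrying transfected multi-reporter constructs. Reporter transcripts are quantified by RT-PCR, HpaI digestion and capillary electrophoresis 24 h after dosing. DMSO baseline, bidirectional fit.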
# [13] = ATG_Sox_CIS: Attagene CIS-FACTORIAL HepG2 Assay for human SRY-box transcription factor (SOX) (AID 2282960); settings: HepG2 Attagene cis-factorial SOX reporter, mRNA; actives raise or lower the signal
# How it was run: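 Reporter transcripts, measured by RT-PCR and capillary electrophoresis of labelled fragments, report endogenous SOX transcription factor activity. Transiently transfected human HepG2 cells receive chemical for 24 h; changes in either direction are fitted relative to DMSO.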
# [14] = biological target: Transcription factor Sp1 (Homo sapiens) (UniProt P08047); assay: ATG_Sp1_CIS: Attagene CIS-FACTORIAL HepG2 Assay for human Specificity Protein 1 (Sp1) (AID 2282961); settings: HepG2 Sp1 cis-reporter transcription, actives raise or lower the signal
# Transcription factor Sp1 (Homo sapiens), sequence (P08047 whole entry, looked up): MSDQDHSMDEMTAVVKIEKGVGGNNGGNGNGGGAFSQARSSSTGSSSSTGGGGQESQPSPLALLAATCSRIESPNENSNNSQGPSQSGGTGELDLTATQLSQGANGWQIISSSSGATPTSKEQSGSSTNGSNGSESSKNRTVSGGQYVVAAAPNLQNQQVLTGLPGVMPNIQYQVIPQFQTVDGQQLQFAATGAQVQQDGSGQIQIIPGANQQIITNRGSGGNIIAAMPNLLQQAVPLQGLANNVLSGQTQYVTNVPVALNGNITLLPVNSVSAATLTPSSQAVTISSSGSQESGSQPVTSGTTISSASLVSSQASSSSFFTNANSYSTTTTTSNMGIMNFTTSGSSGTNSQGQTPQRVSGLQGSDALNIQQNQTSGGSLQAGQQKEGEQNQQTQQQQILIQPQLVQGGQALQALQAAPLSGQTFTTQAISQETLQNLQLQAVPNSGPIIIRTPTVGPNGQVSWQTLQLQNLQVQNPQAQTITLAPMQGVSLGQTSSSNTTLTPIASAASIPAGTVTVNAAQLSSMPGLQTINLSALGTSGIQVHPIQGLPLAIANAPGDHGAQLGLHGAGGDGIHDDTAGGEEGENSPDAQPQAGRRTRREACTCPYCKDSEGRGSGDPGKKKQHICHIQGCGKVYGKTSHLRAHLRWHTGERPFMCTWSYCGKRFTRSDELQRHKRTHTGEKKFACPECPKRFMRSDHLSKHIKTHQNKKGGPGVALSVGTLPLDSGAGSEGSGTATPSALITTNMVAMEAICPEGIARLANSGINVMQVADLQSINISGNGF
# How it was run: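 Read-out is reporter transcript level, measured by RT-PCR and fluorescent capillary electrophoresis after 24 h chemical treatment. System: transiently transfected HepG2 cells reporting endogenous transcription factor activity; gain or loss fitted against DMSO baseline.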
# [15] = ATG_SREBP_CIS: Attagene CIS-FACTORIAL HepG2 Assay for human Sterol Regulatory Element Binding (SREBP) (AID 2282962); settings: HepG2 Attagene cis-factorial SREBP reporter, mRNA; actives raise or lower the signal
# How it was run: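 Twenty-four hours after chemical dosing of transfected HepG2 cultures, reporter RNA was converted to cDNA, amplified, end-labelled with 6-FAM and resolved by capillary electrophoresis. Responses were fitted relative to DMSO.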
# [16] = biological target: Signal transducer and activator of transcription 3 (Homo sapiens) (UniProt P40763); assay: ATG_STAT3_CIS: Attagene CIS-FACTORIAL HepG2 Assay for human Signal Transducer and Activator of Transcription 3 (STAT3) (AID 2282963); settings: HepG2, Attagene cis-factorial STAT3 reporter transcription; actives raise or lower the signal
# Signal transducer and activator of transcription 3 (Homo sapiens), sequence (P40763 whole entry, looked up): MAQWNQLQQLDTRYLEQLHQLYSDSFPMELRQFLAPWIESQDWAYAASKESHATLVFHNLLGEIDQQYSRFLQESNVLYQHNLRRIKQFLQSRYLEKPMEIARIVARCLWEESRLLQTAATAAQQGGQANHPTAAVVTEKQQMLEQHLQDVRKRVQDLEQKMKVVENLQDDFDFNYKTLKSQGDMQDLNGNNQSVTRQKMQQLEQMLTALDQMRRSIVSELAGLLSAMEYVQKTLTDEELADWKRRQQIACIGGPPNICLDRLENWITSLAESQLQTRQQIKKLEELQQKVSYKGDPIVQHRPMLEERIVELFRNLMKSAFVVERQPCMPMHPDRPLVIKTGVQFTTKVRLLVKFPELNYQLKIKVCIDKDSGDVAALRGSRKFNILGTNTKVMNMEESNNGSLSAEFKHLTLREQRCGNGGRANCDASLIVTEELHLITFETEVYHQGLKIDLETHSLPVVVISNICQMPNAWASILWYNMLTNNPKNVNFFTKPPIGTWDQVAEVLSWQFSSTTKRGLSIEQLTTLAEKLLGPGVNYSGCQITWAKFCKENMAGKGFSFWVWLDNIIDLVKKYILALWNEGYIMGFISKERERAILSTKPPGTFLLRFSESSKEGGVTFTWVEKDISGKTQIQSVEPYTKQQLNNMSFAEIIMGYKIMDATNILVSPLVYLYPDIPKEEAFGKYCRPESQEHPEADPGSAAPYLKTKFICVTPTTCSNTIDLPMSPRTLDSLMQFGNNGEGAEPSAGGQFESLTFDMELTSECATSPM
# How it was run: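 Values derive from bidirectional fits relative to DMSO of reporter mRNA levels, measured by RT-PCR with capillary electrophoresis, in HepG2 cells carrying transiently transfected cis-regulated reporter units and exposed 24 h.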
# [17] = ATG_TA_CIS: Attagene CIS-FACTORIAL HepG2 Assay for human TA Basal Promoter (AID 2282964); settings: HepG2 Attagene CIS-factorial TA basal promoter reporter; actives raise or lower the signal
# How it was run: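 Transfected HepG2, 24 h compound exposure; RNA → RT-PCR → FAM primer extension → HpaI cut → CE fluorescence. Gain/loss-of-signal fitted against DMSO negative control. Background-control readout.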
# [18] = ATG_M_06_CIS: Attagene CIS-FACTORIAL HepG2 Assay for M06 Transcription Factor (Internal Marker) (AID 2282950); settings: HepG2 Attagene CIS-FACTORIAL M06 internal marker reporter; actives raise or lower the signal
# How it was run: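 Terse: HepG2, transient MRTU transfection (FuGene 6), 24 h dosing; total RNA, oligo(dT) RT, PCR, FAM label, HpaI cut, capillary electrophoresis; bidirectional fit vs DMSO baseline; background-control endpoint.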
# [19] = ATG_RORE_CIS: Attagene CIS-FACTORIAL HepG2 Assay for human RAR-related Orphan Receptor Element (RORE) (AID 2282959); settings: HepG2 Attagene cis-factorial RORE reporter, mRNA; actives raise or lower the signal
# How it was run: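 RORE reporter transcripts reflecting endogenous factor activity were read after 24 h compound exposure of transfected HepG2 cells, using reverse transcription, PCR, fluorescent labelling and capillary electrophoresis sizing. Gain or loss fitted against DMSO.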
# [20] = biological target: Paired box protein Pax-6 (Homo sapiens) (UniProt P26367); assay: ATG_Pax6_CIS: Attagene CIS-FACTORIAL HepG2 Assay for human Paired Box 6 (PAX6) (AID 2282956); settings: HepG2 CIS-FACTORIAL PAX6 reporter transcription, RNA readout; actives raise or lower the signal
# Paired box protein Pax-6 (Homo sapiens), sequence (P26367 whole entry, looked up): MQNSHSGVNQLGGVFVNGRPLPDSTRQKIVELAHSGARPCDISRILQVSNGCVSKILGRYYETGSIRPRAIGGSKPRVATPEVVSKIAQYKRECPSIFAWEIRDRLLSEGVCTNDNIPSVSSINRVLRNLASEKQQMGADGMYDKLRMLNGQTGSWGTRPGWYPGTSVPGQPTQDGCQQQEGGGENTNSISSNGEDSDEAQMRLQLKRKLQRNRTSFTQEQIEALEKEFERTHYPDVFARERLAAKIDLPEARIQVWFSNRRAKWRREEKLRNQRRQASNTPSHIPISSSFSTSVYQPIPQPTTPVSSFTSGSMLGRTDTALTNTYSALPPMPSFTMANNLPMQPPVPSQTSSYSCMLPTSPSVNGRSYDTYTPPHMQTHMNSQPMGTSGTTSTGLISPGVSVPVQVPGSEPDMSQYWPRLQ
# How it was run: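 After twenty-four hours of chemical exposure, transfected HepG2 cells are harvested for RNA. Cis-promoter reporter transcripts are amplified, fluorescently labelled and sized by capillary electrophoresis, with gain and loss of signal scored against DMSO.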
structure (smiles),measurement,setting,value
CCC(=C(c1ccc(O)cc1)c1ccc(OCCN(C)C)cc1)c1ccccc1,AC50,[1],11.2 µM (active)
same,outcome,[1],inactive
same,AC50,[2],1.45 µM (active)
same,outcome,[2],inactive
same,AC50,[3],13.1 µM (active)
same,outcome,[3],inactive
same,AC50,[4],9.63 µM (active)
same,outcome,[4],inactive
same,outcome,[5],inactive
same,AC50,[6],4.12 µM (active)
same,outcome,[6],inactive
same,AC50,[7],11.1 µM (active)
same,outcome,[7],inactive
same,AC50,[8],12.1 µM (active) and 12.3 µM (active)
same,outcome,[8],inactive
same,AC50,[9],7.1 µM (active) and 9.34 µM (active)
same,outcome,[9],inactive
same,AC50,[10],7.1 µM (active) and 11.2 µM (active)
same,outcome,[10],inactive
same,AC50,[11],1.05 µM (active) [middle of 4 runs]
same,outcome,[12],inactive
same,AC50,[13],7.1 µM (active) and 11.3 µM (active)
same,outcome,[13],inactive
same,AC50,[14],13.4 µM (active)
same,outcome,[14],inactive
same,AC50,[15],3.6 µM (active)
same,outcome,[15],inactive
same,outcome,[16],inactive
same,AC50,[17],10 µM (active)
same,outcome,[17],inactive
CCCOc1sc(C(=O)N2CCC(c3cc(CN)ccc3F)CC2)c(C)c1Br,outcome,[1],inactive
same,AC50,[2],1.12 µM (active)
same,outcome,[3],inactive
same,outcome,[4],inactive
same,outcome,[5],inactive
same,outcome,[18],inactive
same,AC50,[6],3.7 µM (active)
same,outcome,[7],inactive
same,outcome,[8],inactive
same,outcome,[9],inactive
same,outcome,[10],inactive
same,AC50,[11],2.09 µM (active)
same,outcome,[12],inactive
same,outcome,[19],inactive
same,outcome,[13],inactive
same,outcome,[14],inactive
same,AC50,[15],3.7 µM (active)
same,outcome,[16],inactive
same,outcome,[17],inactive
c1ccc2cc3c(ccc4ccccc43)cc2c1,outcome,[1],inactive
same,AC50,[2],621 nM (active) and 25.4 µM (active) and 1.92 µM (active)
same,outcome,[2],inactive
same,outcome,[4],inactive
same,outcome,[5],inactive
same,AC50,[6],3.05 µM (active) and 2.3 µM (active)
same,outcome,[6],inactive
same,outcome,[7],inactive
same,AC50,[8],120 µM (active)
same,outcome,[8],inactive
same,outcome,[9],inactive
same,outcome,[10],inactive
same,AC50,[11],8.53 µM (active) and 20.8 µM (active)
same,outcome,[11],inactive
same,AC50,[19],1.44 µM (active)
same,outcome,[19],inactive
same,outcome,[13],inactive
same,outcome,[14],inactive
same,outcome,[15],inactive
same,outcome,[16],inactive
same,outcome,[17],inactive
CC[C@H](c1ccc(O)cc1)[C@@H](CC)c1ccc(O)cc1,outcome,[1],inactive
same,AC50,[2],11.1 µM (active)
same,outcome,[2],inactive
same,outcome,[3],inactive
same,AC50,[4],11.1 µM (active) and 17.2 µM (active)
same,outcome,[4],inactive
same,outcome,[5],inactive
same,outcome,[18],inactive
same,outcome,[7],inactive
same,outcome,[8],inactive
same,AC50,[9],11.1 µM (active)
same,outcome,[9],inactive
same,outcome,[10],inactive
same,AC50,[11],3.02 µM (active) [middle of 4 runs]
same,outcome,[12],inactive
same,outcome,[19],inactive
same,outcome,[13],inactive
same,outcome,[14],inactive
same,outcome,[15],inactive
same,outcome,[16],inactive
same,outcome,[17],inactive
O=C1OC2(c3ccccc31)c1cc(Br)c(O)c(Br)c1Oc1c2cc(Br)c(O)c1Br,outcome,[1],inactive
same,outcome,[2],inactive
same,outcome,[3],inactive
same,outcome,[4],inactive
same,outcome,[5],inactive
same,outcome,[18],inactive
same,outcome,[6],inactive
same,outcome,[7],inactive
same,outcome,[8],inactive
same,AC50,[9],76.3 µM (active)
same,outcome,[9],inactive
same,AC50,[10],52.2 µM (active)
same,outcome,[10],inactive
same,outcome,[20],inactive
same,AC50,[11],25.8 µM (active) and 5.86 µM (active)
same,outcome,[12],inactive
same,AC50,[19],74.9 µM (active) and 46.2 µM (active)
same,outcome,[13],inactive
same,outcome,[14],inactive
same,outcome,[15],inactive
same,outcome,[16],inactive
same,outcome,[17],inactive
